Pf growth 96h: Primary qHTS for delayed death inhibitors of the malarial parasite plastid, 96 hour incubation; P. falciparum luciferase reporter growth, 96 h; Potency, µM (highest dose often 28.7 µM), for the others: at the top dose activity change, negative = inhibition, most hits filed as inhibitors; 320,000 compounds, 6.9% hits; note: potency is the fitted concentration of half-maximal effect; % is set by controls: 0 for no effect and ±100 for the full control effect
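Erythrocytes infected with luciferase-expressing P. falciparum were dispensed at 2% hematocrit and 0.05% parasitemia (final), then incubated with compounds 96 hours at 37 C in 5% CO2. Luminescence after detection reagent addition reported growth.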
Shiga inhibitor: A qHTS for Small Molecule Inhibitors of Shiga Toxin. AID 2315, 2010. 290,000 compounds, 9.2% hits. inhibition, % at 38.7 µM. Vero cells, Shiga toxin protein synthesis inhibition reporter; in the data active = inhibition mostly above about 28%, no sharp cut-off; inactive = mostly below about 43%; note: 0% is about no effect
Pf growth 48h: Primary qHTS for delayed death inhibitors of the malarial parasite plastid, 48 hour incubation. P. falciparum luciferase growth in erythrocytes, 48 h. Potency, µM (highest dose often 28.7 µM), for the others: at the top dose activity change, negative = inhibition, actives largely listed as inhibitors. 310,000 compounds, 5.9% hits; note: potency is the fitted concentration of half-maximal effect; % is set by controls: 0 for no effect and ±100 for the full control effect
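Read-out is firefly luciferase luminescence from an integrated reporter in P. falciparum, so falling signal marks reduced parasite growth. Infected erythrocytes were at 2% hematocrit and 0.1% parasitemia (final) in Albumax-supplemented RPMI 1640.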
CHX counter: Cycloheximide Counterscreen for Small Molecule Inhibitors of Shiga Toxin. 300,000 compounds, 12% hits. AID 2314, 2010. max response, %. cell reporter, cycloheximide protein synthesis inhibition counterscreen; in the data active = max response mostly above about 13%, no sharp cut-off; inactive = mostly below about 14%; note: read at 38.3 µM for the half of the compounds with a filed dose; 0% is about no effect
HCV inh: qHTS Assay for Inhibitors of Hepatitis C Virus (HCV); Huh7.5.1 HCVcc-Cre infection, luciferase reporter, 44 h; Potency, µM (top dose mostly 41.8 µM), for the others: at the top dose activity change, negative = inhibition, actives largely listed as inhibitors; 340,000 compounds, 3.4% hits; AID 651820, 2012; note: potency is the fitted concentration of half-maximal effect; % is set by controls: 0 for no effect and ±100 for the full control effect
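HCVcc-Cre virus at an moi near 0.5 was added right after compound to cells cultured 4 h from seeding (1,000 cells/well). Luciferase activity was determined 44 h later, 15 min after substrate addition at RT.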
HCMV inh: qHTS Assay for inhibitors of the human cytomegalovirus (HCMV) | HFF cells, HCMV-luciferase reporter, 72 h; active compounds read low | activity change, negative = inhibition, % at 57.5 µM | 410,000 compounds, 4.5% hits | AID 1259415, 2018; in the data active = activity change below about -60%; inconclusive = no clear call, values can overlap the other calls; inactive = above about -39%; note: % is set by controls: 0 for no effect and ±100 for the full control effect
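Steps: HFFs plated, 16 h 37C; compounds added; HCMV-luciferase added to MOI 1 PFU/cell; 72 h 37C; OneGlo reagent, 5 min room temperature; luminescence read, normalized to controls.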
An asterisk follows results filed as active; u = inconclusive; x = not tested or not shown; + = active, no number. In the library only some 21% were active in any assay of this set; here they are far more common. Unless noted, calls come from the whole dose curve; as a rule, active = well fitted inhibition curve with a large enough effect; inconclusive = small, poorly fitted or top-dose-only effect, or another doubt; inactive = no such curve, though single readings can be large or run the other way.

SMILES | Pf growth 96h | Shiga inhibitor | Pf growth 48h | CHX counter | HCV inh | HCMV inh
Cc1ccc(Nc2cc(C)nc(N3CCOCC3)n2)cc1 | 24.2% | 81.4* | 65.8% | 26.4* | u | 275.8
COc1ccc(CNC(=O)c2cc3c(=O)n(C)c4ccccc4c3n2C)cc1 | x | x | x | x | x | 1.5
COc1ccc(Cn2ccnc2SCC(=O)NC2CCCC2)cc1 | -27.4% | -32.7 | 0.0% | 9.2 | 2.6% | -24.7
Cc1nn(Cc2c(Cl)cccc2Cl)c(C)c1NC(=O)/C=C/c1cnn(C)c1C | -20.3% | -6.2 | u | -2.5 | x | -23.5
O=C(NCc1ccco1)c1c(O)c2cccc3c2n(c1=O)CCC3 | 13.1µM* | 13.7 | 13.0% | -1.9 | 9.1% | -10.5
COc1ccc(/C=C/C(=O)N2CCNC(=O)C2)c(OC)c1 | 63.5% | 26.6 | 37.4% | 14.4* | 13.5% | 26.2
COCCn1nnnc1C(c1ccc(OC)c(OC)c1)N1CCN(c2nc3ccccc3s2)CC1 (stereo not drawn) | 2.94µM* | -18.6 | 13.1µM* | -1.8 | -12.6% | 13.2
Cc1ccc(S(=O)(=O)N[C@H]2CC[C@@]34CCCN3C(=O)CCC[C@H]4[C@H]2Cc2ccccc2)cc1 | x | x | x | x | x | -18.4
CCn1ncc(/C=C/C(=O)c2ccccc2)c1C | -29.1% | + | 497.7% | 45.3* | 12.2% | 16.7
Cc1c(/C=C/C(=O)c2ccc(C(C)C)cc2)cnn1C | 27.7% | 133.4* | 3.0% | 40.3* | 31.6µM* | -87.1*
CC(C)(C)OC(=O)C[C@H]1C/C=C\C[C@@H](CC(=O)N[C@@H](CO)Cc2ccccc2)C(=O)NC[C@H](c2ccccc2)OC1=O | x | x | x | x | 10.1% | -5.3
CCOCCCNC(=S)N(CCCN(C)C)Cc1cc2cc3c(cc2[nH]c1=O)OCCO3 | u | -5.0 | -10.3% | -4.4 | -1.4% | 65.8
CC(NC(=O)C(=O)NCCN1CCN(C(=O)c2ccccc2Br)CC1)c1ccccc1 (stereo not drawn) | 2.5% | -5.9 | -18.7% | 9.6 | -1.1% | 5.3
O=C(c1cc(Cl)cc(Cl)c1)N1CCN(c2cc(C(F)(F)F)nc3ccccc23)CC1 | 1.31µM* | 15.1 | 3.7µM* | 0.6 | 1.8% | 21.3
COc1ccc(-c2cc(C(F)(F)F)nc(SCCC(=O)Nc3c(C)cccc3C)n2)cc1 | x | x | x | x | x | -27.0
O=C(CCl)NC1(C(=O)O)CCCC1 | x | x | x | x | x | 25.7
CCCC(=O)Nc1nnc(/C=C/c2ccccc2)s1 | u | 40.4* | 42.0% | 25.9* | -11.7% | -1.3
CCN(CC(=O)Nc1ccc2c(c1)OCCO2)C(=O)c1cc(=O)[nH]c2ccccc12 | 6.7% | x | -1.1% | x | 10.7% | -15.7
Cc1cccc(NC(=O)c2ccc(NC(C)c3ccccc3)c([N+](=O)[O-])c2)n1 (stereo not drawn) | -2.1% | 19.0 | 9.28µM* | 16.1 | u | 5.0
COc1ccc(CN2C(=O)c3ccccc3C2C(=O)NCC2CCCO2)c(OC)c1 (stereo not drawn) | 4.65µM* | -7.0 | -9.2% | 7.5 | 20.4% | 43.1
CS(=O)(=O)Oc1ccc2c(c1)O/C(=C\c1cccnc1)C2=O | 58.9% | 19.6* | 11.7% | 11.7 | -0.9% | -29.0
COc1cccc2c1C1COC3C4CC(C(=O)O)C(C(C2)N13)N4C (stereo not drawn) | x | x | x | x | u | -96.0*
Cc1cc(-c2ccc(C)c(S(=O)(=O)NCCCN3CCCCCC3)c2)on1 | u | 2.9 | 14.7µM* | 1.4 | -12.7% | -5.4
N#Cc1cc2c(nc1SCC(=O)Nc1ccc(Cl)cc1)C1CCN2CC1 | 0.7% | 74.4 | 13.1µM* | 22.8* | 2.82µM* | -90.8*
CCOc1ccccc1C(=O)N[C@H](C(=O)OCc1cc([N+](=O)[O-])cc2c1OCOC2)C(C)C | u | 11.5 | 13.1µM* | 3.5 | 20µM* | -4.1
CS(=O)(=O)c1nc(S(=O)(=O)c2ccc(Cl)cc2)c(N2CCC(O)CC2)s1 | 13.1% | 10.0 | -9.5% | -1.8 | -8.3% | -25.1
Nc1nccc(SCc2ccc(Cl)cc2Cl)n1 | x | x | x | x | -20.6% | -15.4
